In PubChem BioAssay (NCATS) one finds outcome and Potency data, which are given here for eleven compounds.

The nature of test [1]: Cytometric Cell-Based qHTS for Inhibitors of the mTORC1 Signaling Pathway in MEF (Tsc2-/-, p53-/-) Cells (AID 2660).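 Further: Tsc2 and p53 null MEFs carrying empty vector with compound for 24 h; percent of cells above a phospho-rpS6 to PI ratio cutoff in each well; series mostly up to about 38 µM.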 The procedure, abridged:
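Readout: Alexa-488 phospho-rpS6 (Ser235/236) intensity divided by PI intensity, thresholded against 7.5 nM rapamycin wells and reported as % positive cells. PI cell count served as the viability measure. Compound exposure was 24 hrs at 37 degree Celsius.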

A short description of test [2]: High Content Imaging Cell-Based qHTS for Inhibitors of the mTORC1 Signaling Pathway in MEF (Tsc2-/-, p53-/-) Cells (AID 2666).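 Further: percent of cells scored positive for phospho-rpS6 Ser235/236 immunostaining by imaging.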 The procedure, abridged:
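MEF Tsc2-/- p53-/- (empty vector), DMEM/10% FBS; cpd 24 h 37 °C; PFA fix, Alexa-488 p-rpS6 S235/236 Ab, Hoechst; imaged; rapamycin-defined inhibition; % positive cells/well.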
On the technique in general: In qHTS, concentration-response curves come from the screen itself.

Test [3] in a line: High Content Imaging Cell-Based qHTS for Inhibitors of the mTORC1 Signaling Pathway in MEF Cells (AID 2667).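 Further: Tsc2-/- p53-/- MEFs stably re-expressing wild-type Tsc2 exposed 24 h; series mostly up to about 38 µM.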 The procedure, abridged: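 Read-out is the share of phospho-rpS6-positive cells per well, from Hoechst-normalized Alexa-488 Ser235/236 staining imaged on IN Cell. Cells: WT Tsc2-expressing Tsc2-/-, p53-/- MEFs exposed to compound for 24 hrs.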
Test [4] is described as follows: Cytometry Cell-Based qHTS for Inhibitors of the mTORC1 Signaling Pathway in MEF cells (AID 2668).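 Further: Tsc2-/- p53-/- mouse embryonic fibroblasts stably re-expressing wild-type Tsc2; percent cells positive for phospho-rpS6 Ser235/236 relative to propidium iodide stain; series mostly up to about 38 µM.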 The procedure, abridged: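 Phospho-rpS6 (Ser235/236) immunofluorescence over PI signal, scored as % positive cells using thresholds from 7.5 nM rapamycin and DMSO wells, after 24 h compound exposure of WT-Tsc2-rescued Tsc2-/-, p53-/- MEFs. PI cell count recorded for viability.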

Test [5] in a line: Validation screen for small molecules that induce DNA re-replication in MCF 10A normal breast cells (AID 463097). Further: nearly all actives have a fitted effect of over 60% in size. The procedure, abridged:
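Read-out is Hoechst total nuclear intensity by fluorescence scanning imager, flagging increased high-DNA-content nuclei. Compounds were incubated with MCF 10A cells for 48 hr (37 C, 5% CO2) before 40 min staining.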

Test [6] has as its target Ubiquitin carboxyl-terminal hydrolase 2 (Homo sapiens) (UniProt O75604). As to the kind of experiment: qHTS Validation Assay for Inhibitors of Ubiquitin-specific Protease USP2a Using CHOP2 as the Reporter (AID 463106). The procedure, abridged: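 Fluorescence read-out at Ex 485nm/Em 531nm after 60min RT, following addition of 25nM Ub-CHOP2 plus 25nM reporter substrate to USP2 core (10nM) pretreated 30min with compound. Data normalized to NEM full inhibition; concentration-response curves fitted.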

Test [7] concerns the target DNA polymerase III PolC-type (Bacillus subtilis (strain 168)) (UniProt P13267). Put plainly: qHTS Validation Assay for the Inhibitors of DNA Replication in Gram-Positive Bacteria (AID 485295).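 Further: reconstituted holoenzyme with PolC plus beta clamp SSB and primase; PicoGreen fluorescence of double-stranded DNA made on primed circular M13 template; series mostly up to about 57 µM.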 The procedure, abridged: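 Double-stranded DNA product detected by PicoGreen fluorescence after EDTA quench. Compound incubated with B. subtilis holoenzyme (PolC, beta subunit, SSB, primase) before substrate addition; primed replication of M13Gori with dNTPs and NTPs at room temperature; DMSO defines 0% inhibition.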

The target of test [8] is Tumor susceptibility gene 101 protein (Homo sapiens) (UniProt Q99816). Put plainly: qHTS Validation Assay for Iinhibitors of HIV-1 Budding by Blocking the Interaction of PTAP/TSG101 (AID 485342; calls by dose curve). The procedure, abridged:
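Fluorescence polarization of 50 nM FITC-PTAP peptide bound to 10 uM Tsg101 binding domain was read after 20 min room-temperature incubation with compounds, in 10 mM HEPES pH 7.5, 0.15 M NaCl, 0.01% Tween 20.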

Test [9] deals with Beta-2 adrenergic receptor (Homo sapiens) (UniProt P07550). Put plainly: qHTS validation assay of beta-arrestin-biased ligands of beta2-adrenergic receptor (AID 485366). The procedure, abridged: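 Agonist activity is measured as luciferase luminescence downstream of beta-arrestin recruitment to recombinant beta2-AR in Tango cells. Exposure lasts 18 hr at 37 degrees C, and curves are categorized by r2, response size and activity.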
Beta-2 adrenergic receptor (Homo sapiens), sequence (P07550 whole entry, looked up): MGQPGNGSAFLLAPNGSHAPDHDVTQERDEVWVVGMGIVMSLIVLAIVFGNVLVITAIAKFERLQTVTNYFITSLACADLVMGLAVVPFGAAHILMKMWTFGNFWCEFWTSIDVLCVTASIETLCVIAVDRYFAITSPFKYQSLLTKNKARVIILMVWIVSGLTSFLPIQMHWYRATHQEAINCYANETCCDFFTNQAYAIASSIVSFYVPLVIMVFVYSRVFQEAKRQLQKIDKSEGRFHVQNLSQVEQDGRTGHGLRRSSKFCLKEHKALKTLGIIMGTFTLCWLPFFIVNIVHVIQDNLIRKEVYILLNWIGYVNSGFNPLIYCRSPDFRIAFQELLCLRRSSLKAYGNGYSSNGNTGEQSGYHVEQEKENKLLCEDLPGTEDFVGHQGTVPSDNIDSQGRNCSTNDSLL

Test [10] concerns the target Thioredoxin reductase 1, cytoplasmic (Rattus norvegicus) (UniProt O89049). Put plainly: qHTS Assay for Substrates of Mammalian Selenoprotein Thioredoxin Reductase 1 (TrxR1) (AID 488772).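 Further: series mostly up to about 57 µM; a drop in NADPH fluorescence below the no-compound background marks a TrxR1 substrate.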 The procedure, abridged:
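In this dual-purpose format, potential substrates are identified from the first fluorescence read after selenite addition, not from the 8-minute delta. Rat enzyme is preincubated with NADPH and then with compound at ~22 deg C.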

Test [11] has the same target. As to the kind of experiment: qHTS Assay for Inhibitors of Mammalian Selenoprotein Thioredoxin Reductase 1 (TrxR1) (AID 488773).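 Further: drop in NADPH fluorescence over an 8 min run after selenite addition; series mostly up to about 57 µM; nearly all actives have a fitted effect of over 40% in size.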 To be noted: Potency: inhibition. The procedure, abridged: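 Inhibition is scored from the loss of NADPH fluorescence between first and last reads of an 8-min kinetic run. Selenite (400 uM) was the substrate, added after 15 min compound preincubation at room temperature.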

The target in test [12] is M-phase phosphoprotein 8 (Homo sapiens) (UniProt Q99549). Put plainly: qHTS Validation Assay for Inhibitors for MPP8 Chromodomain Interactions with Methylated Histone Tails (AID 488949).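 Further: AlphaScreen signal from MPP8 chromodomain bound to biotinylated H3K9me3 peptide; top concentration of the series differs between compounds; nearly all actives have a fitted effect of over 55% in size.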 The procedure, abridged:
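AlphaScreen proximity signal from streptavidin donor and Ni-chelate acceptor beads (10 ug/mL each) reported binding of MPP8 to trimethyl-K9 H3(1-18) peptide, both at 50 nM. The complex formed 30 min before a 30 min compound exposure at room temperature, in PBS pH 7.4.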

Test [13] in a line: qHTS Validation Assay to Find Inhibitors of Chronic Active B-Cell Receptor Signaling (AID 485345; active means well fitted curve in the direction sought with a large enough effect in the main read-out, with a control signal flat, not every such curve was filed as active; further: potency means the concentration at half of the fitted maximal effect). The procedure, abridged: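 TMD8 ABC-DLBCL cells stably carrying doxycycline-inducible IkappaBalpha–green luciferase fusion plus unfused red luciferase; compounds 46 uM to 3 nM, 4 h at 37C with doxycycline. Corrected green/red luminescence ratio normalized to 10 uM MG-132 and basal cell wells; curves fitted.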

For test [14], the target named is Flap endonuclease 1 (Homo sapiens) (UniProt P39748). Put plainly: qHTS Validation Assay for the Inhibitors of Human Flap endonuclease 1 (FEN1) (AID 488816). The procedure, abridged: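 Enzyme reagent 10 nM; cpds pinned; 15 min RT preinc.; substrate 50 nM final; reads t=0 and 15 min; no-enzyme buffer wells as neg. control; normalized data, 4-parameter Hill fit.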
Flap endonuclease 1 (Homo sapiens), sequence (P39748 whole entry, looked up): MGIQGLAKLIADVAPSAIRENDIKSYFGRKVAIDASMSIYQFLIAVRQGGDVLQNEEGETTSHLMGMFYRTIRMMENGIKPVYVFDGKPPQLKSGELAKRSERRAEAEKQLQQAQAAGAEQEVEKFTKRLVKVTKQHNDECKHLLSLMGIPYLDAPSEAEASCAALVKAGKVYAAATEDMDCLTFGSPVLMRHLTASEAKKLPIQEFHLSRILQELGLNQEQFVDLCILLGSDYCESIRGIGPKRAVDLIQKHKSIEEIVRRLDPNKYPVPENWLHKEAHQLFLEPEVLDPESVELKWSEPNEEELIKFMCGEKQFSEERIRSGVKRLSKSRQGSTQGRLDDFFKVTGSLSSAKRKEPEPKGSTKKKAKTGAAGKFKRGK

Test [15] concerns the target ATP-dependent DNA helicase Q1 (Homo sapiens) (UniProt P46063). Put plainly: qHTS Validation Assay for Inhibitors of RecQ-Like Dna Helicase 1 (RECQ1) (AID 2353). The procedure, abridged:
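RECQ1T1 50 nM; forked duplex (20 bp + 30-nt ss tails) 200 nM, ATP 2 mM final; pH 8.0, 2 mM MgCl2, 2.5 ug/ml poly(dI-dC); 15 min compound preincubation; discontinuous kinetic read over 2 h at RT.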

Test [16] addresses RecQ-like DNA helicase BLM (Homo sapiens) (UniProt P54132). As to the kind of experiment: qHTS Validation Assay for Inhibitors of Bloom's syndrome helicase (BLM) (AID 2364). The procedure, abridged: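 50 nM BLM preincubated 15 min at room temperature with compound in pH 8.0 Tris buffer containing 2.5 ug/ml poly(dI-dC); started with 200 nM TAMRA/BHQ-2 forked duplex and 2 mM ATP (final). Unwinding read as TAMRA fluorescence increase, two reads 2 h apart.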

Test [17] addresses ATP-dependent 6-phosphofructokinase (Trypanosoma brucei brucei) (UniProt O15648). As to the kind of experiment: qHTS Validation Assay to Find Inhibitors of T. brucei phosphofructokinase (AID 485368). The settings on record: outcome: dose series up to 57.5 µM. The procedure, abridged:
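Inhibition derived from concentration-response curves of luminescence, ranked by r2, response size and curve class; the underlying reaction used 1.25 nM PFK, 0.1 mM ATP and 0.5 mM F6P, 45 min, room temperature.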

Test [18] in a line: Quantitative high throughput screen for delayed death inhibitors of the malarial parasite plastid, 96 hour incubation (AID 488745). Further: potency means the concentration at half of the fitted maximal effect; nearly all actives have a fitted effect of over 70% in size. The procedure, abridged:
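Readout is firefly luciferase luminescence from an integrated reporter in P. falciparum; lower signal marks inhibited growth. Cultures at 2% hematocrit and 0.1% parasitemia were treated with compound across two generations (96 h, 37 C, 5% CO2).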

Each structure is given as a SMILES string. Inconclusive results are not listed. Active and inactive are the calls of the source. Unless noted, the call rests on the fitted dose curve; in most records, active means well fitted curve in the direction sought with a large enough effect; inconclusive means small, poorly fitted or top-dose-only effect, or another doubt; inactive means no such curve, though single readings can be large; an effect the other way counts as inactive or inconclusive.

M-phase phosphoprotein 8 (Homo sapiens), sequence (Q99549 whole entry, looked up): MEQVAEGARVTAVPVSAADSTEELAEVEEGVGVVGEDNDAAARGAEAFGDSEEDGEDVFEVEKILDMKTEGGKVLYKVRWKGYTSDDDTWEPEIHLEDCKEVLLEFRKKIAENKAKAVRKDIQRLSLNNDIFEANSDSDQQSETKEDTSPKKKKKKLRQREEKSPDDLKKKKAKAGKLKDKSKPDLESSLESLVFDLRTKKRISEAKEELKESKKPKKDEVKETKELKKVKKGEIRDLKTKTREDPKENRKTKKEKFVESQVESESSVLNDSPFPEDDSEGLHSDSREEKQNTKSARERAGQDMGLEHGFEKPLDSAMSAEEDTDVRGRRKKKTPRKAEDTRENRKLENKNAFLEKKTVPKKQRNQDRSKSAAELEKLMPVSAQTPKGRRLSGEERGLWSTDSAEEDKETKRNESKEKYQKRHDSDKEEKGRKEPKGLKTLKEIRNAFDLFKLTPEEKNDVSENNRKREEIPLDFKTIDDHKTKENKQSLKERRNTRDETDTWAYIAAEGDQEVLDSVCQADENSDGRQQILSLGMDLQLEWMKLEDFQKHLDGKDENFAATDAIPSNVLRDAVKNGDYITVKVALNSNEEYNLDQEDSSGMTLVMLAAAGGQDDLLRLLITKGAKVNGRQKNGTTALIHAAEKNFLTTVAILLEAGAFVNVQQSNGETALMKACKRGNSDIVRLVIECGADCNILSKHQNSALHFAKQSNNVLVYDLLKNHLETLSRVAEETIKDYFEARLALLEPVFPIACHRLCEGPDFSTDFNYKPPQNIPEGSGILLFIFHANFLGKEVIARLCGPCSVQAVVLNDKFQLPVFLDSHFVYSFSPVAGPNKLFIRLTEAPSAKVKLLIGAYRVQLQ
DNA polymerase III PolC-type (Bacillus subtilis (strain 168)), sequence (P13267 whole entry, looked up): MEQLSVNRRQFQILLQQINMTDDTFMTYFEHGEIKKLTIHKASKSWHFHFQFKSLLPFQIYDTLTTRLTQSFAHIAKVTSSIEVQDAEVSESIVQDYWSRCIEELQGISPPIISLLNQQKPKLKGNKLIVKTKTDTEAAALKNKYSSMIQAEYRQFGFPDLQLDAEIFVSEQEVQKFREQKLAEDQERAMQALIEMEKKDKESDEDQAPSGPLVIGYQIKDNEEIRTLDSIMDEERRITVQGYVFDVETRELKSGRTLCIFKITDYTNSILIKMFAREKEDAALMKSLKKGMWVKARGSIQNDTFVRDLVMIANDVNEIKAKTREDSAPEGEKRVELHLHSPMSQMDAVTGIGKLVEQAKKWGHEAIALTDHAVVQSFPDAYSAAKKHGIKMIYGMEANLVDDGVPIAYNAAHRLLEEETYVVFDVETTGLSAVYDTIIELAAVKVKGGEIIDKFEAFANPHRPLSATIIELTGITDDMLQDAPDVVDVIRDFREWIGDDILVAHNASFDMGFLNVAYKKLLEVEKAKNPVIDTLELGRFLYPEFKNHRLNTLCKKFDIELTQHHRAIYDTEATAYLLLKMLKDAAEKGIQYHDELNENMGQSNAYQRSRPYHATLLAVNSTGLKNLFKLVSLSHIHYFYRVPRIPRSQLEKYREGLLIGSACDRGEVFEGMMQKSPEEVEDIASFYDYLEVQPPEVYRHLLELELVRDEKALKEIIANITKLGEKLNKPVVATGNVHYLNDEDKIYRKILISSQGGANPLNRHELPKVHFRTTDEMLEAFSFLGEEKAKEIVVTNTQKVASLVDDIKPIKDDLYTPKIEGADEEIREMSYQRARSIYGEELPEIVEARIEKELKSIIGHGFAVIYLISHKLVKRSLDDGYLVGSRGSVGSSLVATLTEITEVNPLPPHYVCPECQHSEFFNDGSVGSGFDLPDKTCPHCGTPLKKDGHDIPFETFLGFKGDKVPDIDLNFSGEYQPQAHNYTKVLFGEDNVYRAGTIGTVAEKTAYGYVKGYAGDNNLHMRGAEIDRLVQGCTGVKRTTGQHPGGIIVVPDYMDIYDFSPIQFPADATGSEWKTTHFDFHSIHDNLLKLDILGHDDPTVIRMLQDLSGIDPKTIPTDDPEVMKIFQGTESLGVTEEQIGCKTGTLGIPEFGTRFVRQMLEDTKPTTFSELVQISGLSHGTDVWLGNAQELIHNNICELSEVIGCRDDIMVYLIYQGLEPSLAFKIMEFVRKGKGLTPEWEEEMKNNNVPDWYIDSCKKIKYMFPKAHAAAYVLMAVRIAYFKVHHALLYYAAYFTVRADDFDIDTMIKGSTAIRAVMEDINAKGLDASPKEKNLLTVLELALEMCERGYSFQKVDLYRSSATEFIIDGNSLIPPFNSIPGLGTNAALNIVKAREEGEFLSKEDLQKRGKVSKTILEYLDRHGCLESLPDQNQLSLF
ATP-dependent DNA helicase Q1 (Homo sapiens), sequence (P46063 whole entry, looked up): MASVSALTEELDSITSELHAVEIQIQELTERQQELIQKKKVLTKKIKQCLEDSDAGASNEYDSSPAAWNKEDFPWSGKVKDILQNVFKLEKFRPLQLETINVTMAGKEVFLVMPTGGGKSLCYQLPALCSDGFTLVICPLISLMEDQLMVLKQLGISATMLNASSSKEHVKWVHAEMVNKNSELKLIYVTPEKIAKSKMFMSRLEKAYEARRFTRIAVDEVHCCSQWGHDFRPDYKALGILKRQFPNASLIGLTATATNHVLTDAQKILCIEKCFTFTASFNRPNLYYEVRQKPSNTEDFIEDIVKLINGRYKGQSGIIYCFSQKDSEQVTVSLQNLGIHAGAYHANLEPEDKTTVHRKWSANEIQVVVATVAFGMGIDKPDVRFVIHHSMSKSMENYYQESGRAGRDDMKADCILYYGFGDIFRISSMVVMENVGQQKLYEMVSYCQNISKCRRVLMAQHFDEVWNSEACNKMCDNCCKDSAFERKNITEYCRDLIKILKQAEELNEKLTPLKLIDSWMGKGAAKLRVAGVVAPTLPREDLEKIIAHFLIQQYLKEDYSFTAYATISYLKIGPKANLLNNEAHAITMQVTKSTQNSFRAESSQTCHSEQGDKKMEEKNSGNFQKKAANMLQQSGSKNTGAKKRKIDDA
Thioredoxin reductase 1, cytoplasmic (Rattus norvegicus), sequence (O89049 whole entry, looked up): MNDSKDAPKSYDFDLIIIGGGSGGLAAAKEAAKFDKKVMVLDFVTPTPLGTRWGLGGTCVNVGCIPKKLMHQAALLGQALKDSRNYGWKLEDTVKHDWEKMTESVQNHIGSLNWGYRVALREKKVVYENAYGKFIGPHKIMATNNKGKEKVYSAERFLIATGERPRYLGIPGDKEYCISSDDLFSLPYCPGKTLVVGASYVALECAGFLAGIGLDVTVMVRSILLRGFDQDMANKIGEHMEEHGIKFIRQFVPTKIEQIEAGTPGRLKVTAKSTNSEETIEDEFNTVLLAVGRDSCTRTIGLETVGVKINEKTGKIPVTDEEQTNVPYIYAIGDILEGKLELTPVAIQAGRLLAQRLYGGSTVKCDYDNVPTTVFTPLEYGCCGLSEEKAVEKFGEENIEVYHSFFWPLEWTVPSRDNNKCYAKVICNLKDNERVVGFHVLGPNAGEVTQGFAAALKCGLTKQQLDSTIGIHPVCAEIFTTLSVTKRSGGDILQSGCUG
Ubiquitin carboxyl-terminal hydrolase 2 (Homo sapiens), sequence (O75604 whole entry, looked up): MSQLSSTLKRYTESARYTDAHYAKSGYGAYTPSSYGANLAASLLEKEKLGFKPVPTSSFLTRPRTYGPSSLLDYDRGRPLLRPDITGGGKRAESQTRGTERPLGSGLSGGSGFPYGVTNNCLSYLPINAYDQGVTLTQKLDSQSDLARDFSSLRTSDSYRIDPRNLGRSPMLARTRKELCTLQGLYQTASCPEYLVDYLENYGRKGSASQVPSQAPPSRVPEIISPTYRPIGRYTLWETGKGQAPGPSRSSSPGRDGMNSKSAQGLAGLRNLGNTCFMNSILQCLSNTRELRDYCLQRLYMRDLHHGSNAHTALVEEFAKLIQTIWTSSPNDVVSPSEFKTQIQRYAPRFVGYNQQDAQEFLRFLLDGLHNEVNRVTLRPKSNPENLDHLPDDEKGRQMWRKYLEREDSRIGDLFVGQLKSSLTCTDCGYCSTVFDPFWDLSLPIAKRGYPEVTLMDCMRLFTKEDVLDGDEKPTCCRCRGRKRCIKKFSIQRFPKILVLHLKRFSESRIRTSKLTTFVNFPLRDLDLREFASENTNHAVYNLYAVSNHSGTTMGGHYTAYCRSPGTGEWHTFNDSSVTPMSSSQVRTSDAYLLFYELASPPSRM

On to `COCCCC/C(=N\OCCN)c1ccc(C(F)(F)F)cc1`, for which the compound was classed as inactive in test [1], in test [6], in [8], in test [9] and in test [10]. For the same compound, the Potency entry in [2], in test [3], in [4], in test [5], in [7] and in test [11] was “inactive” each time. In [12], the Potency result is “inactive”.

Take `CC(=O)[C@@]1(O)CC[C@H]2[C@@H]3CCC4=CC(=O)CC[C@]4(C)[C@H]3CC[C@@]21C`: the outcome in test [1], in [6], in test [8], in test [9] and in [10] was inactive. For the same compound, the Potency entry in test [2], in test [3], in [4], in [13], in test [11] and in test [14] was “inactive” throughout. In test [12], the Potency result is “inactive”.

For `Cc1cccc(C)c1NC(=O)C(C)N` (centres undefined), the result in test [1], in [6], in test [8], in [9] and in [10] was inactive. Besides, the Potency entry in test [2], in test [3], in [4], in test [7], in test [13] and in test [11] was “inactive” each time. Moreover, the Potency result in test [14] is “inactive”.

As to `CCOC(=O)C1=C(C)NC(C)=C(C(=O)OC)C1c1cccc([N+](=O)[O-])c1` (centres undefined), the Potency entry in test [15], in test [2], in test [7], in [11] and in test [14] was “inactive” throughout. In addition, the compound was called inactive in test [1], in test [6], in test [8], in [9] and in [10]. For the same compound, in [13], the Potency is 9.2 µM (active).

`COCCOC(=O)C1=C(C)NC(C)=C(C(=O)OC(C)C)C1c1cccc([N+](=O)[O-])c1` (centres undefined): the result in [1], in test [6], in [8] and in test [9] was inactive. The Potency entry in [2], in test [3], in test [4], in test [5], in test [11] and in test [14] was “inactive” each time. Moreover, the Potency in test [13] was 9.2 µM (active).

`CCCCCCCC/C=C\CCCCCCCC(=O)NCc1ccc(O)c(OC)c1`: the outcome in test [1], in test [6], in test [8] and in test [9] was inactive. The Potency result in [2], in [7], in test [13], in [11], in [14] and in test [12] was “inactive” in each case.

Consider `C[C@@H](O)[C@H]1C(=O)N2C(C(=O)O)=C(SCCN=CN)C[C@H]12`, for which the outcome in test [1], in test [6], in test [8] and in test [9] was inactive. For the same compound, the Potency entry in test [2], in [3], in test [4], in test [7], in test [13] and in test [11] was “inactive” in each case. For the same compound, the Potency result in test [14] and in test [12] was “inactive” each time.

On to `CCc1cccc(N(C)C(N)=Nc2cccc3ccccc23)c1`, for which the Potency entry in [15], in test [16], in [2], in [5], in [11] and in test [14] was “inactive” in each case. For the same compound, in [12], the Potency result is “inactive”. Further, the compound was called inactive in [1], in test [6] and in [8].

Regarding `CCN(CC)CCCN(c1ccccc1)C1Cc2ccccc2C1`, the result in [1], in test [6], in test [8], in test [9] and in test [10] was inactive. The Potency entry in test [2], in test [7], in test [13], in test [11] and in test [14] was “inactive” throughout.

Regarding `C[N+](C)(C)CCCCCCCCCC[N+](C)(C)C`, the Potency entry in test [15], in test [16], in test [2], in test [3], in [4] and in test [5] was “inactive” each time. The Potency result in [13] and in [11] was “inactive” throughout. Besides, the outcome in [1], in [6], in [8], in test [17] and in test [10] was inactive. Besides, in [18], the Potency was 0.329 µM (active).

For `CN1C[C@H](C(=O)N[C@]2(C)O[C@@]3(O)[C@@H]4CCCN4C(=O)[C@H](Cc4ccccc4)N3C2=O)C[C@@H]2c3cccc4[nH]cc(c34)C[C@H]21`, the compound was classed as inactive in [1], in test [6] and in test [8]. Besides, the Potency result in test [2], in test [3], in test [4], in test [7], in test [13] and in test [11] was “inactive” each time. For the same compound, in test [14], the Potency result is “inactive”.
